Assay outcomes as filed in PubChem BioAssay.
Most compounds without a hit are left out; they make up all but 0.58% or so of the library.
FadD28 binding: M. tuberculosis FadD28 bisubstrate binding inhibition; hit rate 0.22% among 360,000; FadD28 bisubstrate probe binding, fluorescence polarization; inhibition, % at 12.5 µM; AID 588549; in the data active means inhibition above about 8.5%, passing the limit was not always enough
BH1578 lux ind: induces V. cholerae light production without autoinducers; V. cholerae BH1578 lux reporter, luminescence, 6 h; activation, % at 18.7 µM; hit rate 0.16% among 350,000; AID 588436; in the data active means activation mostly above about 9.7%, no sharp cut-off
Mtb BioA inh: BioA (M. tuberculosis) enzyme inhibition | purified M. tuberculosis BioA enzyme, plate reader | inhibition, % at 9.99 µM | hit rate 0.096% among 360,000 | AID 602481; in the data active means inhibition above about 40%
TcdB GH inh: TcdB glycohydrolase inhibition; P18177; TcdB glycohydrolase enzymatic assay, plate reader; inhibition, % at 9.99 µM; hit rate 0.24% among 350,000; AID 652162; in the data active means inhibition above about 10%
Y pestis TopoI: blocks Yersinia pestis topoisomerase I activity | AID 504884 | activity, % at 10 µM | Y. pestis Topo-I cleavage product accumulation, plate reader | hit rate 0.064% among 360,000; in the data active means activity above about 50%, passing the limit was not always enough
* hit, by the source's call.

Screening CCOc1cc(C)nc(NCc2ccccc2)n1 returned FadD28 binding -2, BH1578 lux ind inactive, Mtb BioA inh 0 and Y pestis TopoI 14.
For Cc1ccc2nc(-c3ccc4c(c3)OCCO4)cn2c1 the results were FadD28 binding -2, BH1578 lux ind inactive, Mtb BioA inh 1, TcdB GH inh 26* and Y pestis TopoI 0.
Screening O=C(C[C@H]1C=C[C@H](NC(=O)c2ccccc2)[C@@H](CO)O1)NCc1ccc(Oc2ccccc2)cc1 returned Mtb BioA inh -2 and TcdB GH inh -2.
CCOC(=O)c1[nH]nc(-c2cc(CC)c(O)cc2O)c1-c1cscn1 was read as FadD28 binding -3, BH1578 lux ind 0, Mtb BioA inh -1, TcdB GH inh 15* and Y pestis TopoI -3.
Cc1ccc(CNc2nnnn2C)cc1 was read as FadD28 binding 0, BH1578 lux ind 0, Mtb BioA inh -2, TcdB GH inh 1 and Y pestis TopoI 4.
Screening Clc1ccc(OCc2nn3c(C4CCCCC4)nnc3s2)cc1 returned FadD28 binding 0, BH1578 lux ind inactive, Mtb BioA inh 7 and Y pestis TopoI 54*.
For CSc1nc(Cl)cc(Nc2ccc(O)cc2)n1 the results were FadD28 binding -3, BH1578 lux ind -1, TcdB GH inh 15* and Y pestis TopoI -13.
Cc1cc(NC(=O)CCCN2C(=O)c3cccc4cccc(c34)C2=O)no1 was read as FadD28 binding -1, BH1578 lux ind 1, TcdB GH inh 11* and Y pestis TopoI 0.
Screening Cc1cccc(NC(=O)C(=O)NNC(=O)c2ccc(C(C)(C)C)cc2)c1 returned FadD28 binding -1, BH1578 lux ind 0, Mtb BioA inh -5, TcdB GH inh 1 and Y pestis TopoI -6.
For O=C(O)Cc1ccc(N=Nc2c(O)c(C(=O)O)cc3ccccc23)cc1 the results were FadD28 binding 14*, BH1578 lux ind inactive, Mtb BioA inh 9, TcdB GH inh -1 and Y pestis TopoI -5.
Screening CC1Oc2cc3c(-c4c(O)cc(O)c5c(O)c6c(cc45)OC(C)C(C)C6=O)c(O)cc(O)c3c(O)c2C(=O)C1C (stereo not given) returned FadD28 binding 31*, BH1578 lux ind 0, Mtb BioA inh 0 and Y pestis TopoI -52.
For COC(=O)C[C@@H]1CC[C@H]2[C@@H](COC[C@@H](O)CN2C(=O)Nc2cccc(F)c2)O1 the results were Mtb BioA inh 5 and TcdB GH inh -1.
For COc1ccccc1C#Cc1ccc2c(c1)[C@@H]1[C@@H](CCN1S(=O)(=O)c1ccc(F)cc1)[C@@H](CO)N2 the results were TcdB GH inh 0.
For CC(C)NC(=O)N(C)C[C@H]1OCCCC[C@H](C)Oc2ccc(NS(=O)(=O)c3ccc(Cl)cc3)cc2C(=O)N([C@@H](C)CO)C[C@@H]1C the results were Mtb BioA inh 2 and TcdB GH inh 1.
`Cc1cccc(-n2nnc(C(=O)NCc3ccccc3Cl)c2N)c1` gave FadD28 binding -1, BH1578 lux ind 1, Mtb BioA inh 1, TcdB GH inh 11* and Y pestis TopoI 4.
Screening O=C(NNC(=O)c1ccc(Cl)c(Cl)c1)c1cccnc1 returned FadD28 binding -3, BH1578 lux ind 0, Mtb BioA inh -1, TcdB GH inh 1 and Y pestis TopoI 0.
For Cc1nc(-c2ccccn2)nc(SCC(=O)c2ccc(F)cc2)c1Cl the results were FadD28 binding -2, BH1578 lux ind inactive, TcdB GH inh 12* and Y pestis TopoI -4.
C[C@H](CO)N1C[C@H](C)[C@H](CN(C)Cc2ccc(C(F)(F)F)cc2)Oc2ccc(NS(=O)(=O)c3ccc(Cl)cc3)cc2CC1=O was read as Mtb BioA inh 0 and TcdB GH inh 0.
`Oc1cccc(/C=N/n2c(C3CCCCC3)n[nH]c2=S)c1` gave BH1578 lux ind inactive, Mtb BioA inh 2, TcdB GH inh 3 and Y pestis TopoI -2.
Screening O=[N+]([O-])c1ccc(NN=Cc2ccc(O)cc2O)nc1 returned BH1578 lux ind inactive, Mtb BioA inh 0, TcdB GH inh -3 and Y pestis TopoI -10.
`O=C(C[C@H]1CC[C@@H]2[C@H](COC[C@@H](O)CN2C(=O)Nc2ccc(Cl)c(Cl)c2)O1)NCc1ccncc1` gave Mtb BioA inh 5 and TcdB GH inh 18*.
For COc1ccccc1S(=O)(=O)Nc1ccc2c(c1)C(=O)N(C)C[C@@H](OC)[C@H](C)CN[C@@H](C)CO2 the results were Mtb BioA inh 0.
`CS(=O)(=O)N1CCc2cc(C(=O)Nc3ccc(O)cc3)ccc21` gave FadD28 binding 0, BH1578 lux ind inactive, Mtb BioA inh 0, TcdB GH inh 25* and Y pestis TopoI -2.
CC1=C(C(=O)OCC2CCCO2)C(c2coc3ccccc3c2=O)C2=C(CCCC2=O)N1 (stereo not given) was read as FadD28 binding 0, BH1578 lux ind 5, TcdB GH inh 13* and Y pestis TopoI 2.
Screening CCN(CC)c1nc(Nc2ccccc2)nc(Oc2ccc(=O)[nH]n2)n1 returned FadD28 binding -3, BH1578 lux ind -1 and Y pestis TopoI -4.
Screening CCC(=O)Nc1ccc2c(c1)C(=O)N(C)C[C@@H](OC)[C@H](C)CN(C(=O)C1CCC1)[C@@H](C)CO2 returned Mtb BioA inh -1.
CCCCc1nnc(NC(=O)C2CC(=O)N(c3ccc(C)cc3)C2)s1 (stereo not given) was read as FadD28 binding -3, BH1578 lux ind 0, Mtb BioA inh -2, TcdB GH inh 1 and Y pestis TopoI 2.
`Cc1cccc(OCC(O)Cn2ccnc2C)c1` (stereo not given) gave FadD28 binding -1, BH1578 lux ind 0, Mtb BioA inh 0, TcdB GH inh -7 and Y pestis TopoI 66*.
`COc1cc(/C=N/n2c(-c3ccccc3)n[nH]c2=S)ccc1O` gave FadD28 binding -2, BH1578 lux ind inactive, TcdB GH inh 18* and Y pestis TopoI 0.
For Cc1ccccc1S(=O)(=O)N1CCCc2nc(C)c(C)cc21 the results were TcdB GH inh 11*.
Screening CN(C)c1ccc(N=Nc2ccc(S(=O)(=O)O)cc2)c2ccccc12 returned FadD28 binding 14*, BH1578 lux ind 0, Mtb BioA inh 4 and Y pestis TopoI 0.
For CCNC(=O)C[C@@H]1CC[C@H]2[C@H](COc3ccc(NC(C)=O)cc3C(=O)N2C)O1 the results were Mtb BioA inh -1 and TcdB GH inh 10*.
Screening Cc1cccc(NC(=O)CN2C(=O)N/C(=C\c3cccn3-c3cccc(C(=O)O)c3)C2=O)c1 returned FadD28 binding 18*, BH1578 lux ind 0, TcdB GH inh -2 and Y pestis TopoI 13.
Screening COc1ccc(NC(=O)N(C)C[C@H]2Oc3ccc(NS(=O)(=O)c4c(C)noc4C)cc3C(=O)N([C@@H](C)CO)C[C@@H]2C)cc1 returned Mtb BioA inh 0 and TcdB GH inh 0.
`N#C/C(=C/c1ccco1)C(N)=S` gave FadD28 binding 15*, BH1578 lux ind 0, TcdB GH inh 0 and Y pestis TopoI 8.
